From PubChem BioAssay (NCI)
This is part of a sample that, as a whole, favours compounds with a hit. Of some 83,000 tested, about 20% had one in any assay.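 Method: cells in 96-well plates; compound added at one concentration; 48 h incubation; percent growth measured; values under 10 scored active.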 A number with no mark means an inactive call. Activity calls are given as the source filed them.

test system: OVCAR-4 ovarian; assay: NCI-60 one-dose screen, 48 h (100 = growth as untreated, 0 = no growth, -100 = all killed); conditions: 10 µM unless noted
Protocol: Growth inhibition of the OVCAR-4 human tumor cell line is measured as a screen for anti-cancer activity. Cells are grown in 96 well plates and exposed to the test compound for 48 hours. Compounds are tested at a single concentration, which is 10^-5 M for most compounds. The reported endpoint is percent growth (GI% or GIPRCNT), where numbers from 0 - 100% represent growth inhibition, and numbers from -100% - 0 represent cell death. For example, a value of 40 represents 60% growth inhibition. A value of 0 means no net growth occurred over the course of the experiment. A value of -40 indicates 40% of cells at the beginning of the experiment died by the end of the experiment. A value of -100 means all cells are dead at the end of the experiment.
NCI-60 Human Tumor Cell Lines Screen was performed using the standard one-dose NCI protocol, which is described in more detail at https://dtp.cancer.gov/discovery_development/nci-60/default.htm.
Compounds with GIPRCNT values below 10 were considered active. Activity score was based on GIPRCNT using the following formula: […]
Score is 0 for GIPRCNT values of 100 or above, 50 for GIPRCNT values of 0, and 100 for GIPRCNT values of -100.

Row | SMILES | growth
1 | O=C1C(Cl)=C(N2CCOCC2)C(=O)c2ccccc21 | 37.7%
2 | Cc1cccc(N2CCN(C(C)C#N)CC2)c1 (stereo not given) | 114%
3 | COc1cc(NCCCN=C(N)N)c2ncccc2c1 | -95.8% (active)
4 | CCOC(=S)S[C@H]1C[C@@H]2[C@H](CC[C@]3(C)C(=O)CC[C@@H]23)[C@@]2(C)CCC(=O)C=C12 | 106%
5 | C=CC[PH+](c1ccccc1)c1ccccc1.C=CC[PH+](c1ccccc1)c1ccccc1.[Cl][Pt][Cl] | 39.7%
6 | Cc1cc(N(CCCl)CCCl)ccc1C=Nc1cccnc1 | 80.6%
7 | CC1(C)N=C(N)N=C(N)N1c1cccc(CCCCc2ccc(Cl)c(S(=O)(=O)F)c2)c1 | 50.5%
8 | CCCCCCCCCCCCCCCCCC1OC[C@H](COC(=O)O[C@@H](C(=O)O[C@H]2C[C@@]3(O)[C@@H](OC(=O)c4ccccc4)[C@@H]4[C@]5(OC(C)=O)CO[C@@H]5C[C@H](O)[C@@]4(C)C(=O)[C@H](OC(C)=O)C(=C2C)C3(C)C)[C@@H](NC(=O)c2ccccc2)c2ccccc2)O1 (stereo not given in full) | 75.5%
9 | NC(=Nc1ccccc1)N[N+](=O)[O-] | 96.5%
10 | COc1cccc2c1c(C(=O)C(=O)Nc1ccn[nH]1)cn2Cc1ccc(F)cc1 | 110%
11 | CC1=C(CNO)C2=C(C)C3(CC3)[C@@](C)(O)C(=O)C2=C1 | -8.4% (active)
12 | COc1ccc2c(c1)c(-c1nc(-c3cn(C)c4ncccc34)cs1)cn2CCCCN1CCCCC1 | -6.02% (active)
13 | Cc1ccc2c(C(C[N+](=O)[O-])c3cccs3)c(-c3ccccc3)[nH]c2c1 (stereo not given) | 38%
14 | O=C1NC(=O)C(=Cc2cn(C(=O)c3ccccc3)c3ccccc23)C(=O)N1 | 92.1%
15 | O=c1[nH]c2ccc([N+](=O)[O-])cc2c(=O)o1 | 98.8%
16 | COc1ccc(/C(C)=C(\c2ccc(OCCN3CCOCC3)cc2)c2ccc(OC(=O)Cc3ccccc3)cc2)cc1 | 106%
17 | Cc1ccc(N2COOC3(OOC2)C2CC4CC(C2)CC3C4)cc1 | 101%
18 | C[C@]12CCc3sc(-c4cccc(F)c4)nc3C1=CC[C@@H]1[C@@H]2CC[C@]2(C)C(=O)CC[C@@H]12 | 65.1%
19 | Clc1cccc(N2COOC3(OOC2)C2CC4CC(C2)CC3C4)c1 | 95.3%
20 | CNC(=O)Oc1cccc(C(F)(F)F)c1 | 114%

Row | SMILES | growth
21 | COC(=O)[C@H](Cc1ccccc1)NNC(=O)c1csc([C@@H](C[C@H](C(C)C)N(C)C(=O)[C@@H](NC(=O)[C@H]2CCCCN2C)C2CC2)OC(C)=O)n1 | 41.3%
22 | CCOC(=O)[C@@H](C)C[C@H](Cc1ccccc1)NC(=O)c1csc([C@@H](C[C@H](C(C)C)N(C)C(=O)[C@@H](NC(=O)[C@H]2CCCCN2C)C(C)(C)CC)OC(C)=O)n1 | 30.4%
23 | CCOP1(=O)CC(C)=C(Cl)C(P(=O)(OCC)OCC)C1 (stereo not given) | 92.4%
24 | CC[S][Hg][Cl] | 122%
25 | CC(=O)OC1CCC2C3CCC4=C/C(=N/OC(=O)c5ccc(N(CCCl)CCCl)cc5)CCC4(C)C3CC(C)C12 (stereo not given) | 72%
26 | CC(=O)[C@H]1CC[C@H]2[C@@H]3CC[C@H]4C[C@H](N)CC[C@]4(C)[C@H]3CC[C@]12C | 84.1%
27 | CC(C)=CC1C(C(=O)OCc2cccc(Oc3ccccc3)c2)C1(C)C (stereo not given) | 97.3%
28 | COc1ccc(C2=CC(c3ccc(OC)c(OC)c3)c3c(c4ccccc4oc3=O)O2)cc1OC (stereo not given) | 42.8%
29 | Nc1nnnc2nc[nH]c12 | 27.4%
30 | COC(=O)[C@@H](C)C[C@H](Cc1ccccc1)NC(=O)c1csc([C@@H](C[C@H](C(C)C)N(C)C(=O)[C@@H](NC(=O)[C@H]2CCCCN2C)C(C(F)(F)F)C(F)(F)F)OC(C)=O)n1 | 43.7%
31 | C1CCC2(CC1)OOCNCOO2 | 112%
32 | CC(=O)O[C@H]1CC[C@]2(C)[C@H]3CC[C@]4(C)[C@@H](OC(C)=O)CC[C@H]4[C@@H]3[C@@H](C)[C@]2(O)C1 | 110%
33 | O=C1C(N2CC2)=C(N2CC2)C(=O)C(N2CC2)=C1N1CC1 | 51.7%
34 | COC(=O)[C@H](Cc1ccccc1)NC(=O)c1csc([C@@H](C[C@H](C(C)C)N(C)C(=O)[C@@H](NC(=O)[C@H]2CCCN2C)C2CC2)OC(C)=O)n1 | 59.5%
35 | Cc1ccc(Nc2nc3c(s2)C2=CC[C@@H]4[C@H](CC[C@]5(C)C(=O)CC[C@@H]45)[C@@]2(C)CC3)cc1 | 44.8%
36 | CCOC(=O)[C@@H](C)C[C@H](Cc1ccccc1)NC(=O)c1nc([C@@H](C[C@H](C(C)C)N(C)C(=O)[C@@H](NC(=O)[C@H]2CCCCN2C)C(C)C)OC(C)=O)sc1CCOCc1ccccc1 | 14.9%
37 | CC(C)=CCc1c(O)c(C(=O)CC(C)C)c(O)c2c(-c3ccccc3)cc(=O)oc12 | 68.7%
38 | CCCCCCCC(=O)OCC(=O)[C@]1(O)Cc2c(O)c3c(c(O)c2[C@@H](OC2CC(N)C(O)C(C)O2)C1)C(=O)c1c(OC)cccc1C3=O (stereo not given in full) | -72.1% (active)
39 | Clc1ccc(COC(Cn2ccnc2)c2ccc(Cl)cc2Cl)cc1 (stereo not given) | 54%
40 | CCCCN1CCCC[C@@H]1C(=O)N[C@H](C(=O)N(C)[C@H](C[C@@H](OC(C)=O)c1nc(C(=O)NC2CCC(C(=O)OC)CC2)cs1)C(C)C)C(C)C (stereo not given in full) | 52.2%
